Values joined by “and” are separate entries in the source; they are usually repeats but may differ in a detail not shown here. Equal values may be shown once. Values without a mark were called inactive. Inconclusive results are not listed. Entries that show only a call come without a potency. Active and inactive are the calls of the source. Unless noted, calls follow the shape of the dose curve; as a rule, active = well fitted curve in the direction sought with a large enough effect; inconclusive = small, poorly fitted or top-dose-only effect, or another doubt; inactive = no such curve, though single readings can be large; an effect the other way counts as inactive or inconclusive.
Tests used:
[1] = qHTS for Activators of Parkin Expression: LOPAC Validation Assay (FLuc Reporter) (AID 720573)
How it was run: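 FLuc luminescence read-out from a neuronal line expressing a Parkin-promoter-driven coincidence reporter. Cells treated 24 h at 37 C, 5% CO2 with compounds at 7 concentrations; signal increase normalized to DMSO and positive control.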

[2] = target: T1, Hexokinase-4 (Homo sapiens) + Glucokinase regulatory protein (Homo sapiens) (UniProt P35557+Q14397); assay: qHTS assay for inhibitors of recombinant human GCK-GKRP interaction: Diaphorase-coupled assay (AID 743205)
How it was run: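 Resorufin fluorescence (525/590 nm), read each minute over 30 min, reports GCK activity coupled via G6PDH and diaphorase. Reaction: 10 nM GST-GCK, 10 nM FLAG-GKRP, 5 mM glucose, 0.4 mM ATP, 0.15 mM NADP+, 0.1 mM resazurin.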

[3] = target: T1, Hexokinase-4 (Homo sapiens) + Glucokinase regulatory protein (Homo sapiens); assay: qHTS assay for inhibitors of recombinant human GCK-GKRP interaction: ADP-Glo assay (AID 743206)
How it was run: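 GST-GCK and FLAG-GKRP (15 nM each in the dispensed mix, with 2 uM S6P) react with 0.4 mM ATP and 5 mM glucose (final) in Hepes pH 7.6 for 60 min at room temperature. ADP is measured by ADP-Glo luminescence.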

[4] = target: T1, Hexokinase-4 (Homo sapiens) + Glucokinase regulatory protein (Homo sapiens); assay: qHTS assay for inhibitors of recombinant human GCK-GKRP interaction: HTRF assay (AID 743207)
How it was run: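 HTRF read-out (ex 320 nm; 615/665 nm emission) after 60 min RT equilibration of 5 nM GST-GCK, 5 nM FLAG-GKRP, 2 uM S6P, compound and anti-FLAG/anti-GST detection antibodies; signal normalized between DMSO wells with and without GCK.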

[5] = qHTS Assay for Identifying Gametocytocidal Compounds (AID 743244);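 also: actives lower the fluorescent signal which means gametocytes are killed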; conditions: P. falciparum 3D7 stage III-V gametocytes, alamarBlue, 72 h; max response: hits give low values
How it was run: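 Using 20,000 stage III–V 3D7 gametocytes per well, compounds were incubated 72 h under 37 °C/5% CO2. Viability was then assessed by 24 h alamarBlue reduction, measured fluorometrically at 525/598 nm.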

[6] = qHTS assay for small molecule agonists of the antioxidant response element (ARE) signaling pathway measured by Nrf2-dependant transcriptional activity (AID 720636; active = well fitted curve in the direction sought with a large enough effect in the repeat runs; an effect the other way counts as inactive or inconclusive)
How it was run: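 Nrf2-dependent transcription read as ONE-Glo luciferase signal from ARE-luc HepG2 reporter cells after 16 hr compound treatment at 37 C, 5% CO2, in assay medium with 1% dialyzed FBS.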

[7] = qHTS assay for small molecule antagonists of the retinoid-related orphan receptor gamma (ROR-gamma) signaling pathway - cell viability counter screen (AID 720652; active = well fitted curve in the direction sought with a large enough effect in the repeat runs; an effect the other way counts as inactive or inconclusive;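 also: CHO reporter cells with doxycycline-induced ROR-gamma expression; series mostly up to about 92 µM; compound exposure lasted 16 hr before ATP read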)
How it was run: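 Counter screen in CHO cells carrying TET-inducible ROR-gamma and an ROR response element-luciferase reporter; cells plated 5 hr, compound pinned, doxycycline added, then 16 hr at 37 C. Viability read as intracellular ATP by CellTiter-Glo luminescence.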

[8] = qHTS assay for small molecule agonists of the antioxidant response element (ARE) signaling pathway measured by Nrf2-dependant transcriptional activity - cell viability counter screen (AID 720653; active = well fitted curve in the direction sought with a large enough effect in the repeat runs; an effect the other way counts as inactive or inconclusive; also: potency is read from the fitted curve at half-maximal effect); conditions: ARE-bla HepG2 viability, CellTiter-Glo ATP luminescence, 16 h; max response: hits give low values
How it was run: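 ARE-bla HepG2 cells (2,000/well) rested 5 hrs at 37C/5% CO2, then exposed to compounds in DMSO for 16 hrs. Viability was read in the same wells as intracellular ATP by luminescence, 30 min at room temperature after reagent addition.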

[9] = qHTS assay for cell viability of HEK293 cells (AID 743288); conditions: ATP luminescence (CellTiter-Glo), 18 h; max response: hits give low values; also: nearly all actives have a fitted effect of over 50% in size; also: potency is read from the fitted curve at half-maximal effect
How it was run: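 Environmental chemicals tested in qHTS format against parental HEK293 cells; 18 h treatment, 37 C; read-out ATP luminescence (CellTiter-Glo), 30 min RT development.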

[10] = qHTS assay for cell viability of the p53RE-bla HCT-116 cell line (AID 743292); also: nearly all actives have a fitted effect of over 55% in size
How it was run: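 ATP-based luminescent viability (CellTiter-Glo, 30 min RT) after 16 h compound treatment at 37 C of p53RE-bla HCT-116 cells, seeded at 4,000 cells/well and rested 5 h before dosing.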

T1 sequence (P35557 whole entry, looked up): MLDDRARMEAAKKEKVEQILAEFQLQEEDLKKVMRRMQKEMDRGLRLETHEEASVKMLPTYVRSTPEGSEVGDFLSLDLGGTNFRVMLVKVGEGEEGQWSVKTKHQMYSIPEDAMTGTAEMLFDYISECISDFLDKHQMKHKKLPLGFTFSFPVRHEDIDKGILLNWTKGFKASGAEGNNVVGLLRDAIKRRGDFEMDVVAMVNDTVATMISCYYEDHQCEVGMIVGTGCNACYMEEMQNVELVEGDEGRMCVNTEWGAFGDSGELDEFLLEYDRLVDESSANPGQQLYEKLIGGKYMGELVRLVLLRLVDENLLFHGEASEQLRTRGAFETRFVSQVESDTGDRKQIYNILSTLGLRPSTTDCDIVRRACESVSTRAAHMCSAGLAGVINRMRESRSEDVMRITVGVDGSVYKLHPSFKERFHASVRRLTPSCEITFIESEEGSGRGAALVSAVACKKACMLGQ
T1 sequence (Q14397 whole entry, looked up): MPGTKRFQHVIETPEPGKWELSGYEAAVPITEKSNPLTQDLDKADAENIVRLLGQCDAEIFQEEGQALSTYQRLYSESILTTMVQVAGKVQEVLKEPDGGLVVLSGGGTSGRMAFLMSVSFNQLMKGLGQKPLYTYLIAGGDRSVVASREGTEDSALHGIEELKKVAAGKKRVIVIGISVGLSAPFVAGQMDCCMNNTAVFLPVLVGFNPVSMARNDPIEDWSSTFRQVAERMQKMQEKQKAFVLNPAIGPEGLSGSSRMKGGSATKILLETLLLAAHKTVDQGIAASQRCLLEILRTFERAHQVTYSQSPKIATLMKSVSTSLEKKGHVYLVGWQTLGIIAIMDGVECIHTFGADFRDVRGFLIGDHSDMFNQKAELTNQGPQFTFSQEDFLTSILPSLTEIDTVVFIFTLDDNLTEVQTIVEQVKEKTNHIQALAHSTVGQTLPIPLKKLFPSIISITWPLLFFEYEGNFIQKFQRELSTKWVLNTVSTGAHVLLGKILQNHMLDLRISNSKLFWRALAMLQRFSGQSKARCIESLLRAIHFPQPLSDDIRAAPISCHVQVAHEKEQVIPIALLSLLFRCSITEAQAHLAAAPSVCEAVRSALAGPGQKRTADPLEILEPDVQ

NC(N)=N/N=C/c1c(Cl)cccc1Cl
outcome [1]: inactive | outcome [2]: inactive | outcome [3]: inactive | Potency [4]: inactive

Cc1ccc(=O)n(-c2ccccc2)c1
outcome [1]: inactive | outcome [2]: inactive | outcome [3]: inactive | Potency [4]: inactive | max response [5]: 6.86% and 22.4%

CNCCCN1c2ccccc2CCc2ccccc21
outcome [1]: inactive

NC(=O)N1c2ccccc2C=Cc2ccccc21
outcome [1]: inactive | outcome [6]: inactive | outcome [7]: inactive | max response [8]: -1.67% and -8.32% | outcome [2]: inactive | outcome [3]: inactive | Potency [4]: inactive | max response [5]: -9.6% and 15.5% | max response [9]: -11.6% and -13.8% | outcome [10]: inactive

CC(N=C(NC#N)Nc1ccncc1)C(C)(C)C (stereo not given)
outcome [1]: inactive | outcome [2]: inactive | outcome [3]: inactive | Potency [4]: inactive | max response [5]: 14.1% and -10.9%

CCCN(CCC)C(=O)C(CCC(=O)O)NC(=O)c1ccccc1 (stereo not given)
outcome [1]: inactive | outcome [2]: inactive | outcome [3]: inactive | Potency [4]: inactive | max response [5]: 9.09% and 23.8%

Nc1nc(N)c2nc(-c3ccccc3)c(N)nc2n1
outcome [1]: inactive | outcome [6]: inactive | outcome [7]: inactive | Potency [8]: 25.1 µM (active) | outcome [3]: inactive | Potency [4]: inactive | max response [5]: -2.09% and -8.78% | Potency [9]: 31.6 µM (active) | outcome [10]: inactive

COc1cc(Cc2cnc(N)nc2N)cc(OC)c1OC
outcome [1]: inactive | outcome [6]: inactive | outcome [7]: inactive | max response [8]: 0.934% | max response [5]: 1.83% and 3.42% | max response [9]: -2.08% | outcome [10]: inactive

CC(C)(Oc1ccc(CCNC(=O)c2ccc(Cl)cc2)cc1)C(=O)O
outcome [1]: inactive | outcome [6]: inactive | max response [8]: -11.9% | outcome [2]: inactive | outcome [3]: inactive | Potency [4]: inactive | max response [5]: 5.91% and 17.9% | max response [9]: -0.154% | outcome [10]: inactive

COC(=O)C1=C(C)NC(C)=C(C(=O)OCCN(C)Cc2ccccc2)C1c1cccc([N+](=O)[O-])c1 (stereo not given)
outcome [1]: inactive

CN1CCN(C2=Nc3ccccc3Oc3ccc(Cl)cc32)CC1
outcome [1]: inactive | outcome [2]: inactive | outcome [3]: inactive | Potency [4]: inactive | max response [5]: 15.1% and -7.99%

CCc1cccc(N(C)C(N)=Nc2cccc3ccccc23)c1
outcome [1]: inactive | outcome [2]: inactive | outcome [3]: inactive | Potency [4]: inactive | max response [5]: -2.27% and 4.9%

CCCCNC(=O)NS(=O)(=O)c1ccc(C)cc1
outcome [1]: inactive | outcome [6]: inactive | outcome [7]: inactive | max response [8]: 6.42% and -5.96% | outcome [3]: inactive | Potency [4]: inactive | max response [5]: 0.702% and 32.7% | max response [9]: 2.43% and -13.2% | outcome [10]: inactive

CC(=O)[C@@]1(O)CC[C@H]2[C@@H]3CCC4=CC(=O)CC[C@]4(C)[C@H]3CC[C@@]21C
outcome [1]: inactive | outcome [6]: inactive | max response [8]: -7.45% | outcome [2]: inactive | outcome [3]: inactive | Potency [4]: inactive | max response [5]: 5.26% and 15.8% | max response [9]: -17.3% | outcome [10]: inactive

CCCCNc1ccc(C(=O)OCCN(C)C)cc1
outcome [1]: inactive | outcome [2]: inactive | outcome [3]: inactive | Potency [4]: inactive | max response [5]: -1.47% and 12.4%

CCO/C([O-])=N/c1c[n+](N2CCOCC2)no1
outcome [1]: inactive | outcome [2]: inactive | outcome [3]: inactive | Potency [4]: inactive | max response [5]: -5.19%

Cc1cc(C)c(/C=C2\C(=O)Nc3ccccc32)[nH]1
outcome [1]: inactive | outcome [2]: inactive | outcome [3]: inactive | Potency [4]: inactive | max response [5]: -7.62% and 20.5%

COc1ccc(CN(CCN(C)C)c2ccccn2)cc1
outcome [1]: inactive | outcome [6]: inactive | outcome [7]: inactive | max response [8]: -3.41% | outcome [2]: inactive | outcome [3]: inactive | Potency [4]: inactive | max response [5]: -1.15% and 9.8% | max response [9]: -9.66% | outcome [10]: inactive

C[C@]12C=CC(=O)C=C1CC[C@H]1[C@@H]3C[C@@H](O)[C@](O)(C(=O)CO)[C@@]3(C)C[C@H](O)[C@@]12F
outcome [1]: inactive | outcome [6]: inactive | max response [8]: -0.0511% | outcome [2]: inactive | outcome [3]: inactive | Potency [4]: inactive | max response [5]: 20.4% and -3.94% | max response [9]: -7.12% | outcome [10]: inactive

CN(C)CCCN1c2ccccc2Sc2ccc(C(F)(F)F)cc21
outcome [1]: inactive | outcome [2]: inactive | outcome [3]: inactive | Potency [4]: inactive

C[C@]12CC[C@@H]3c4ccc(O)cc4C[C@@H](CCCCCCCCCS(=O)CCCC(F)(F)C(F)(F)F)[C@H]3[C@@H]1CC[C@@H]2O (stereo not given in full)
outcome [1]: inactive | outcome [2]: inactive | outcome [3]: inactive | Potency [4]: inactive

CCOC(=O)c1cnc2c(cnn2CC)c1NN=C(C)C
outcome [1]: inactive | outcome [2]: inactive | outcome [3]: inactive | Potency [4]: inactive | max response [5]: 1.49% and 6.62%

O=C(O)CCCCCCCC(=O)O
outcome [1]: inactive | outcome [6]: inactive | max response [8]: -8.37% | outcome [2]: inactive | outcome [3]: inactive | Potency [4]: inactive | max response [5]: 9% and 10.5% | max response [9]: -0.211% | outcome [10]: inactive

Source: PubChem BioAssay (NCATS)
